Compounds with a hit are over-represented: about 5.9% of the library has one in this group of screens.
GALK inh – inhibitors of human galactokinase | P51570 | actives 0.007% (n = 270,000) | Purified GALK, Kinase-Glo residual ATP luminescence | Potency, µM (titrated, usually from 57.5 µM), inactives show at the highest dose activity change, negative = inhibition, most hits filed as inhibitors; note: potency is the fitted concentration of half-maximal effect
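ATP-depletion format; final 35 uM ATP, 100 uM D-galactose, 5 nM enzyme; pH 8.0 HEPES/Mg2+ buffer; 60 min RT; luminescence read 10 min after detection reagent.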
Coupling enz – coupling enzyme interference in Giardia aldolase counter-screen. activity change, negative = inhibition, % at 58.2 µM, hits read low. coupling enzyme system counterscreen, AmpLite Red fluorescence. AID 2472. actives 0.67% (n = 290,000); in the data active = activity change below about -30%
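Activity here indicates interference with the coupling reaction, not aldolase inhibition. Compounds at 57.5 uM final met coupling enzymes for 10 min at RT; substrate and AmpLite Red detection followed, with a 525/598 nm fluorescence read after 20 min.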
TrxR1 substrate – rat thioredoxin reductase 1 substrate activity; O89049; purified TrxR1 substrate turnover, NADPH consumption readout; Potency, µM (series often up to 114 µM), inactives show at the highest dose activity change, negative = substrate turnover; actives 0.01% (n = 390,000); AID 588456; note: potency is the fitted concentration of half-maximal effect; nearly all actives have a fitted effect of over 50% in size
Target sequence (O89049 whole entry, looked up): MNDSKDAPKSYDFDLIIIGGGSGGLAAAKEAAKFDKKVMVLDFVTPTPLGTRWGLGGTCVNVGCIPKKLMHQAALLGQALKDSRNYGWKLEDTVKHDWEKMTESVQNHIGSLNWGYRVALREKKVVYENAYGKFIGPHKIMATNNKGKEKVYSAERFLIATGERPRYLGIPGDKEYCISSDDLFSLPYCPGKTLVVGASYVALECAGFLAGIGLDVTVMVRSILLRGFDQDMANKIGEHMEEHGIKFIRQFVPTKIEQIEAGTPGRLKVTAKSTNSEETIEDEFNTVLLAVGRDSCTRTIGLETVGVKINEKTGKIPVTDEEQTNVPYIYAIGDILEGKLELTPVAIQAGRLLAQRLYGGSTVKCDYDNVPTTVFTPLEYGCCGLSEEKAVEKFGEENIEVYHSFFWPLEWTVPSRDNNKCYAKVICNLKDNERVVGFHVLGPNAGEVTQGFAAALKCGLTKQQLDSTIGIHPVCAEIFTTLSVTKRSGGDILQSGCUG
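Rat TrxR1, dispensed at 90 nM, was prereduced with 400 uM NADPH (final) for 5 min at ~22 deg C, then incubated with compound 15 min before 400 uM selenite. A first-read NADPH fluorescence drop versus no-compound background flagged substrates.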
Gal4-VP16 FLuc – Gal4-VP16 reporter inhibition counter-screen. AID 2546. Drosophila S2 Gal4-VP16 UAS-luciferase, luminescence, 20 h. actives 3.5% (n = 310,000). Potency, µM (titrated, usually from 53.6 µM), inactives show at the top dose activity, negative = inhibition, usual class: inhibitors;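 note: Gal4-VP16 expression switched on by copper sulfate through the metallothionein promoter; potency is the fitted concentration of half-maximal effect; nearly all actives have a fitted effect of over 50% in size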
rTrxR1 inhibitor – blocks rat thioredoxin reductase 1; O89049; Potency, µM (series often up to 114 µM), inactives show at the highest dose activity change, negative = inhibition, usual class: inhibitors; actives 1% (n = 390,000); AID 588453; recombinant rTrxR1, NADPH fluorescence consumption, selenite substrate; note: potency is the fitted concentration of half-maximal effect; nearly all actives have a fitted effect of over 65% in size
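Rat TrxR1 (90 nM in the dispensed reagent) was pre-reduced with 400 uM NADPH for 5 min at room temperature, then incubated with compound for 15 min. After 400 uM selenite was added, NADPH fluorescence (Ex 340/Em 450 nm) was followed for 8 min.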
RORgamma inh – blocks mouse ROR gamma transcriptional activity; P51450; Drosophila S2 Gal4-RORgamma UAS-luciferase reporter, 20 h; Potency, µM (series often up to 53.6 µM), for the others: top-dose activity change, negative = inhibition, actives largely listed as inhibitors; actives 5.4% (n = 310,000); AID 2551; note: potency is the fitted concentration of half-maximal effect; nearly all actives have a fitted effect of over 60% in size
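Luminescence from a UAS-regulated Photinus luciferase reporter in stably transfected Drosophila Schneider cells is measured; decreased signal marks ROR gamma inhibition. Fusion expression is induced by 700 uM copper sulfate for 20 hr.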
The depositor's hits bear a star; ? = inconclusive; · = not tested or not shown; [ ] = dose if it differs, or a comment. Unless noted, calls come from the whole dose curve; as a rule, active = well fitted curve in the direction sought with a large enough effect; inconclusive = small, poorly fitted or top-dose-only effect, or another doubt; inactive = no such curve, though single readings can be large; an effect the other way counts as inactive or inconclusive. % is set by controls: 0 for no effect and ±100 for the full control effect.

SMILES	GALK inh	Coupling enz	TrxR1 substrate	Gal4-VP16 FLuc	rTrxR1 inhibitor	RORgamma inh
COc1ccc(/C=N/Nc2cc(OC)ncn2)cc1	2.9%	-1.7	-13.7%	-26.5%	-12.6%	?
O=c1c(N2CCN(c3cccc(C(F)(F)F)c3)CC2)csc2ccc(Cl)cc12	·	·	3.2%[57.1 µM]	·	11.6%[57.1 µM]	·
Cc1c(CN2CCC(CO)(Cc3cccc(C(F)(F)F)c3)CC2)c2ccccc2n1C	1.2%	-7.0	0.8%	8.91µM*	3.7%	7.08µM*
COc1cc(OC)cc(C(=O)Nc2cccc(NC(=O)c3cc(OC)cc(OC)c3)n2)c1	·	·	7.5%	·	38.6%	·
O=C1C(C2=NC(C(=O)O)C3C(=O)N(c4ccccc4)C(=O)C23)=C(O)c2ccccc21 (stereo not drawn)	-0.7%	2.5	-13.7%	12.6µM*	-11.1%	11.2µM*
Cc1oc(-c2ccc(Cl)cc2)nc1CS(=O)CC(=O)NC1CCCCC1 (stereo not drawn)	-1.4%	·	14.5%	9.0%	25.1µM*	14.3%
COCCNC(=S)N/N=C(\C)c1ccc(Cl)c(Cl)c1Cl	13.2%	2.3	10.8%[57.1 µM]	7.94µM*	3.8%[57.1 µM]	3.98µM*
CCOC(=O)c1c(C)n(C(=O)c2ccco2)c(=O)n1C(=O)c1ccco1	2.8%	1.0	-3.9%	13.8%	39.8µM*	-21.5%
Oc1[nH]c2ccc(Br)cc2c1N=NC(=S)NCC1CCCO1 (stereo not drawn)	3.1%	-4.5	-2.4%	?	-8.4%	1.41µM*
O=C(C1=C[C@H](C2CCCCC2)C[C@H](OCc2ccc(CO)cc2)O1)N1CCN(Cc2ccccc2)CC1	-0.6%	-3.8	-8.3%	-17.8%	9.2%	34.6%
Cc1nnc(NC(=O)CSc2cn(Cc3ccccc3)c3ccccc23)s1	0.9%	-0.8	-3.1%[57.1 µM]	-18.1%	18.2%[57.1 µM]	11.2µM*
Cc1ccc(C(=O)Nc2ncc(Cc3ccc(SC(F)F)cc3)s2)cc1	-0.5%	-0.5	4.6%	?	10.1%	12.6µM*
CCCn1c2ccccc2c2cnn(CC(=O)NC3CCN(Cc4ccccc4)CC3)c(=O)c21	-1.3%	-0.1	17.4%	-1.6%	-0.1%	6.7%
S=c1[nH]nc(C2CCCCC2)n1/N=C/c1ccc(Br)s1	0.4%	0.9	2.8%	3.98µM*	-1.6%	1.12µM*
COc1cccc(/C=N/n2c(C)nc3ccccc3c2=O)c1O	3.2%	2.5	-6.4%	15.8µM*	-3.6%	3.16µM*
Cc1cccc(NC(=S)NNC(=O)COc2ccc(Cl)cc2Cl)c1	0.2%	8.2	-2.8%	2.82µM*	-12.3%	4.47µM*
COc1ccc(C(C)=O)cc1CC(=O)NC1CCCCCC1	0.0%	1.3	-3.1%	3.6%	4.8%	-11.9%
Cc1ccc2nc(NCc3ccccc3Cl)c3nnnn3c2c1	·	·	23.4%	·	16.1%	·
Cc1ccc2cc(CN(CC3CCCO3)C(=O)NC3CCCCC3)c(=O)[nH]c2c1C (stereo not drawn)	-0.3%	4.4	1.2%	?	-6.7%	3.16µM*
CCCCCC(=O)Nc1nc(C)c(-c2csc(Nc3cc(Cl)ccc3OC)n2)s1	0.5%	-1.8	-6.9%	-0.9%	-13.5%	-7.6%
O=C(CN1C(=O)COc2ccccc21)N1CCN(C2CCCCC2)CC1	-0.7%	0.5	-1.0%	-1.2%	-5.1%	-22.7%
Cc1ccc(NC(=S)NCc2ccc(F)cc2)c(C)c1	-3.1%	0.1	-10.5%	5.62µM*	-17.6%	5.62µM*
CC1CCCCN1S(=O)(=O)c1ccc(C(=O)Nc2nnc(-c3ccccn3)o2)cc1 (stereo not drawn)	0.4%	5.5	-11.7%	5.01µM*	-2.2%	2µM*
Cc1nc(/N=C\N(C)C)sc1C(=O)Nc1ccccc1	-2.4%	3.3	-10.2%	-6.1%	-9.1%	26.5%
COc1ccccc1-c1nnc(NC(=O)c2ccc(S(=O)(=O)N3CCOCC3)cc2)o1	6.0%	·	2.8%[57.1 µM]	0.631µM*	9.4%[57.1 µM]	0.708µM*
COc1ccc(/C=C/C(=O)NC(=S)NCCc2ccc(OC)c(OC)c2)cc1	·	0.4	3.7%[57.1 µM]	?	-23.0%[57.1 µM]	2.82µM*
CC(C)NC(=O)CSc1nccc(-c2cccs2)n1	·	1.8	-11.3%	1.5%	-16.0%	12.5%
CCOc1ccc(Nc2nc3ccccc3c(=O)s2)cc1	-0.5%	1.6	-7.4%	?	-5.9%	3.98µM*
